Out of some 220,000 compounds screened, about 2,400 (1.1%) were called active. Where a call stands in place of a potency, no number is given. Roughly 7% stayed inconclusive and do not appear here. The call rests on the fitted dose curve; in most records, active means well fitted inhibition curve with a large enough effect; inconclusive means small, poorly fitted or top-dose-only effect, or effect the other way; inactive means no such curve, though single readings can be large or run the other way. The full list was thinned out, with actives kept by preference.
test: qHTS Multiplex Assay to Identify Dual Action Probes in a Cell Model of Huntington: Aggregate Formation (GFP); settings: PC12 HttQ103-GFP aggregates, Acumen cytometry, 40 h; series mostly up to 9.22 µM; further: nearly all actives have a fitted effect of over 60% in size
From the text: NIH Chemical Genomics Center [NCGC]
NIH Molecular Libraries Probe Production centers Network [MLPCN]
Assay Submitter (PI): Wei Zheng
Huntington's disease is a neurodegenerative disorder caused by a trinucleotide repeat expansion in Exon 1 of the Huntingtin gene. The CAG trinucleotide encodes glutamine and polyglutamine expansions cause cell death in selective areas of the brain. Huntington polyglutamine repeats have the tendency to form aggregates which are observable in later stages of the disease. The exact nature of the aggregates, whether toxic, protective, or insignificant, is unclear.
A stable PC12 cell line containing a gene fusion of Exon 1 of the Huntingtin gene linked to GFP under the control of the inducible ecdysone promoter were used as the cell-based model of Huntington Disease for high throughput screening. Exon 1 of the Huntingtin gene contained an expansion of 103 polyglutamines (Q103) which, when expressed, caused cell death and distinct, bright GFP aggregates. The amount of cell death and the size and intensity of GFP aggregates increased over time and induction level. The cell death were quantified with a measurement of ATP content in the cells. A maximal 40-50% of cell death was observed when the Huntington gene was induced in this cell line.
We optimized this assay in a homogeneous 1536 well format. A quantitative high throughput screen (qHTS) was conducted on the PC12 cells which were induced to express the toxic fusion construct. Small molecules which reduced aggregate formation were identified bu using a laser scanning cytometer calibrated to detect the aggregates in cell lysates.
PC12 cells stably containing a construct with an ecdysone inducible promoter expressing GFP fused to the exon 1 of HTTQ103 (Huntington protein which containing a 103 ployglutamine expansion) were used.
NCGC Assay Protocol Summary:
Sequence, Parameter, Description
1, Reagent, 5 uL 1500 cells/well 1536 TC treated White clear bottom plate
2, Compound, 23 nL Tebufenozide inducer (100 nM final) to all columns
3, Compound, 23 nL 40 uM to 0.5 nM Libraries
5, Reagent, 5 ul ATPLite cell death assay reagent
6, Detector, Aggregate quantitation by Acumen Explorer
Media consisted of phenol red free DMEM + 5% equine serum (Hyclone # SH30072.03 ), 5% supplemented Bovine Calf Serum (Hyclone # SH30074.03 ), 1x pen/strep, no G418
Acumen Explorer was used to quantitate GFP aggregates using the following criteria: […] laser excitation, 500-530 nm emission, the PMT was set at a voltage of 450 volts, and objects ranging in size of […] in size having a signal of 6 STDEV above background were collected.
Control columns: 1 = DMSO, 2= 2 uM teb dilns (1:1), 4 = 100 nM Teb inducer. Sample columns received 100 nM Teb.
Potency means the concentration at half of the fitted maximal effect.

Question: For `CCCCC(=O)N/N=C/c1c(O)n(CC)c(=S)n(CC)c1=O`, which Potency is on record?
Answer: The Potency was 3.98 µM (active).

Question: For `O=Cc1cn(Cc2ccc(F)cc2Cl)c2ccccc12`, which Potency is on record?
Answer: Its Potency is 10 µM (active).

Question: With `CC(Cc1ccccc1)NC=O` (stereo not given) as the molecule, how does the Potency read?
Answer: The Potency was “inactive”.

Question: For `COC([CH2][Hg])CNC(=O)c1ccccc1OCC(=O)O` (stereo not given), which Potency is on record?
Answer: Its Potency is “inactive”.

Question: With `CCCCC(=O)N/N=C/c1c(O)n(-c2ccccc2)c(=O)[nH]c1=O` as the molecule, how does the Potency read?
Answer: Its Potency is “inactive”.

Question: Which Potency does the source give for `CC1C2Cn3c(nc4ccccc43)C1N(C)O2` (stereo not given) here?
Answer: The Potency was “inactive”.

Question: Which Potency does the source give for `CCCCCn1c(=O)c(C(=O)NCc2ccccn2)c(O)c2ccccc21` here?
Answer: Its Potency is 31.6 µM (active).

Question: With `O=C(N/N=C/c1ccc([N+](=O)[O-])o1)c1cc([N+](=O)[O-])cc([N+](=O)[O-])c1O` as the molecule, how does the Potency read?
Answer: Its Potency is “inactive”.

Question: With `CCCCCn1c(=O)c(C(=O)Nc2c(C)n(C)n(-c3ccccc3)c2=O)c(O)c2ccccc21` as the molecule, how does the Potency read?
Answer: Its Potency is “inactive”.

Question: Which Potency does the source give for `Cc1ncc(CC(=O)n2cc(C(=O)c3cc(Cl)ccc3O)cn2)s1` here?
Answer: The Potency was 14.1 µM (active).

Question: For `CN1CCCC(=C(c2cccs2)c2cccs2)C1`, which Potency is on record?
Answer: Its Potency is “inactive”.

Question: For `COc1ccc(-n2c(-c3ccccc3)nc3ccccc3c2=O)cc1`, which Potency is on record?
Answer: The Potency was “inactive”.

Question: With `C=CCN1CCC23c4c5ccc(O)c4O[C@H]2C(=O)CC[C@@]3(O)C1C5` (stereo not given in full) as the molecule, how does the Potency read?
Answer: Its Potency is “inactive”.

Question: For `c1ccc2sc(SNC3CCCCC3)nc2c1`, which Potency is on record?
Answer: The Potency was “inactive”.

Question: For `CCCCC(=O)N/N=C/c1c(O)n(CCC2=CCCCC2)c(=O)[nH]c1=O`, which Potency is on record?
Answer: The Potency was “inactive”.

Question: For `CC[N+]1(CCOC(=O)C(O)(c2ccccc2)c2ccccc2)CCCCC1`, which Potency is on record?
Answer: The Potency was “inactive”.

Question: With `CC(C)c1ccc(-n2c(O)c(/C=N/N3CCOCC3)c(=O)[nH]c2=S)cc1` as the molecule, how does the Potency read?
Answer: Its Potency is “inactive”.

Question: Which Potency does the source give for `CN1CCN(/N=C/c2c[nH]c3ccccc23)CC1` here?
Answer: The Potency was “inactive”.

Question: For `COc1cccc(CN2CCCC(C(=O)c3ccccc3SC)C2)c1O` (stereo not given), which Potency is on record?
Answer: The Potency was “inactive”.

Question: For `CCCn1c(C(=O)c2ccccc2OC)nc2ccccc21`, which Potency is on record?
Answer: The Potency was “inactive”.

From PubChem BioAssay AID1688 (National Center for Advancing Translational Sciences (NCATS), 2009)
